Laboratory results: PubChem BioAssay (NCI)
“And” between values parts separate entries of the source, which are not always exact repeats. Equal entries are not always repeated. Compounds without any hit were thinned out: in the full panel of roughly 83,000, 20% have a hit.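 Results are percent growth after 48 hours of single-concentration exposure. 100 means growth as in untreated cells, lower positive values show inhibition; negative values down to -100 show cell death.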 Values without a mark were called inactive. The source made the active and inactive calls. How the source made its calls: active means growth percent below 10; inactive means the rest.

Test system: MDA-MB-231 breast
Assay: NCI-60 one-dose screen, 48 h (100 = growth as untreated, 0 = no growth, -100 = all killed)
Settings: 10 µM unless noted

Compound	growth
CCNC(=O)Oc1ccc(/C(=C(/C)Cc2ccc(OC)cc2)c2ccc(OCCN(CC)CC)cc2)cc1	45%
Cc1ccc(-c2nc(C#N)c(S(=O)(=O)N(C)C)o2)cc1	88.1%
COCCn1cc(-c2nc(-c3cn(CCOC)c4ncccc34)cs2)c2ccccc21	49%
Nc1nc2ccccc2c2c(=O)c3ccc(Cl)cc3sc12	91%
CC[C@]1(O)CC2CN(CCc3c([nH]c4ccccc34)C(C(=O)OC)(c3cc4c(cc3OC)N(C=O)[C@H]3[C@@](O)(C(=O)OC)[C@H](OC(C)=O)[C@]5(CC)[C@@H]6C[C@@H]6CN6CC[C@]43[C@@H]65)C2)C1 (stereo partly drawn)	-27.5% (active)
CN1CCN(CCCN2c3ccccc3Sc3ccc(Cl)cc32)CC1	70.7% and 55.1%
Nc1ncc(-c2ccc3ncnc(N4CCc5ccc(Cl)cc54)c3c2)cc1C(F)(F)F	21.8%
CC(C)(C)c1cc(NC(=O)Nc2ccc(-c3cn4c(n3)sc3cc(OCCN5CCOCC5)ccc34)cc2)no1	43.3% and 35.6%
CC1(Cc2ccccc2)CC2=C(C(=O)O1)C(c1ccccc1)NC(=O)N2 (stereo not drawn)	103%
COc1cc(C=O)ccc1Oc1ccc([N+](=O)[O-])cc1[N+](=O)[O-]	104%

Test system: RXF 393 renal
Assay: as above
Settings: 10 µM unless noted

Compound	growth
COc1ccc(C/C(C)=C(/c2ccc(OCCN3CCCC3)cc2)c2ccc(OC(=O)NCc3ccccc3)cc2)cc1	76.8%
CCN(CC)CCOc1ccc(/C(=C(\Cl)c2ccccc2)c2ccccc2)cc1	-58.3% (active) and -26.6% (active)
Cc1ccc(/C=C2\COc3ccc(O)c(O)c3C2=O)cc1	-35.3% (active)
COc1ccc2c(c1)oc1c(C)c3c(c(C)c12)C(=O)N(Nc1ccccc1)C3=O	116%
CCC(=C(c1ccc(OCCCN(C)C)cc1)c1ccc(OCCCN(C)C)cc1)c1ccc(Cl)cc1	-82.7% (active)
CCOC(=O)c1c(-c2ccc(C)cc2)c(C#N)c(=O)n(-c2cccc(C(F)(F)F)c2)c1N	101%
S=c1nc(CS)[nH]c2ccccc12	109%
O=C(N/N=C/c1ccc(O)cc1O)c1cccc(Nc2ccnc(C(F)(F)F)c2)c1	44.9%
CCN(CC)CCCN1C(=O)c2c(c(C)c3c(oc4cc(OC)ccc43)c2C)C1=O	73%
Cc1ccc(NC(=O)c2ccc(CN3CCN(C)CC3)cc2)cc1Nc1nccc(-c2cccnc2)n1	94.3% and 69.3%
COc1cc(/C=C2/C=C(c3ccc(C(C)(C)C)cc3)N(CCc3ccc(S(N)(=O)=O)cc3)C2=O)cc(OC)c1OC	12.4%
O=c1c(/C=C/c2ccco2)nnc2sc(Nc3ccc(Cl)cc3)nn12	114%
Nc1[nH]nc(Nc2ccccc2)c1-c1nc2ccccc2s1	36.3%
CCCCCCCCn1ccc2cc(NC(=O)CN3CCN(c4nc(C)cc(N5CCCCC5)n4)CC3)ccc21	86.9%
CC/C(=C(/c1ccc(O)cc1)c1ccc(OCCN2CCCCCC2)cc1)c1ccc(Cl)cc1	63.7%
C=C(C)[C@@H]1CC[C@]2(C(=O)N3CCN(C)CC3)CC[C@]3(C)[C@H](CC[C@@H]4[C@@]5(C)CC(CCCNC(C)=O)(CCCNC(C)=O)[C@H](OC(C)=O)C(C)(C)[C@@H]5CC[C@]43C)[C@@H]12	109%
CCN(c1cc(-c2ccc(CN3CCC(/C=C/S(=O)(=O)c4ccccc4)CC3)cc2)cc(C(=O)NCc2c(C)cc(C)[nH]c2=O)c1C)C1CCOCC1	17.7%
Nc1nc(N)c2c(n1)NC(c1ccc(Cl)cc1)CC(c1cccc(Nc3ccncc3)c1)=N2 (stereo not drawn)	49.2%
C=C(c1ccc(C(=O)O)cc1)c1cc2c(cc1C)C(C)(C)CCC2(C)C	94.9% and 105%

Compound	growth
O=C1OCC2=C1C(c1cccc([N+](=O)[O-])c1)c1cc3c(cc1N2CCO)CCC3 (stereo not drawn)	27.8%
CCN(CC)/C([O-])=c1\cccc\c1=C1\N=C(c2ccccc2)N=C1[n+]1ccc(-c2ccccc2)cc1	104%
Cc1nc(-n2[nH]c(=O)ccc2=O)sc1N=Nc1ccccc1	97.5%
Cc1ccc(-c2nc3nc(-c4ccccc4)nc(N4CCCNCC4)c3o2)cc1	-73.2% (active)
O=C([C@H]1C[C@H]1c1ccc(S(F)(F)(F)(F)F)cc1)N1CCN(c2cc(Cl)ccc2C(F)(F)F)CC1	91.8%
OB(O)c1ccsc1-c1nc2ccc3[nH]ncc3c2c2c1CCCC2	19.2%
CC[C@]12CN3CCc4c([nH]c5ccccc45)[C@@](C(=O)OC)(c4cc5c(cc4OC)N(C)[C@H]4[C@@](O)(C(=O)OC)[C@H](OC(C)=O)[C@]6(CC)C=CCN7CC[C@]54[C@@H]76)CC(C3)[C@H]1O2 (stereo partly drawn)	10.2%
COC(=O)N/N=C/c1c[n+]([O-])c2ccccc2[n+]1[O-]	125%
Cn1ccnc1CN1CCSC(C(=O)Nc2ccccc2)C1 (stereo not drawn)	94.2%
CCNC(=O)Oc1ccc(/C(=C(/C)Cc2ccc(OC)cc2)c2ccc(OCCN(CC)CC)cc2)cc1	49.7%
Cc1ccc(-c2nc(C#N)c(S(=O)(=O)N(C)C)o2)cc1	105%
COCCn1cc(-c2nc(-c3cn(CCOC)c4ncccc34)cs2)c2ccccc21	76.1%
Nc1nc2ccccc2c2c(=O)c3ccc(Cl)cc3sc12	111%
CC[C@]1(O)CC2CN(CCc3c([nH]c4ccccc34)C(C(=O)OC)(c3cc4c(cc3OC)N(C=O)[C@H]3[C@@](O)(C(=O)OC)[C@H](OC(C)=O)[C@]5(CC)[C@@H]6C[C@@H]6CN6CC[C@]43[C@@H]65)C2)C1 (stereo partly drawn)	32.9%
CN1CCN(CCCN2c3ccccc3Sc3ccc(Cl)cc32)CC1	47% and 63%
Nc1ncc(-c2ccc3ncnc(N4CCc5ccc(Cl)cc54)c3c2)cc1C(F)(F)F	-38.8% (active)
CC(C)(C)c1cc(NC(=O)Nc2ccc(-c3cn4c(n3)sc3cc(OCCN5CCOCC5)ccc34)cc2)no1	-6.16% (active) and -13.6% (active)
CC1(Cc2ccccc2)CC2=C(C(=O)O1)C(c1ccccc1)NC(=O)N2 (stereo not drawn)	108%
COc1cc(C=O)ccc1Oc1ccc([N+](=O)[O-])cc1[N+](=O)[O-]	111%
